Records with an inconclusive call do not appear. Calls of active or inactive are those of the source. Calls come from the whole dose curve; as a rule, active = well fitted curve in the direction sought with a large enough effect; inconclusive = small, poorly fitted or top-dose-only effect, or effect the other way, or another doubt; inactive = no such curve, though single readings can be large or run the other way.
Experiment: Cytotoxicity qHTS for assessment of Hepg2 cells membrane integrity screened against the NCATS CANVASS Library (AID 1347387)
Conditions: HepG2 LDH release (CytoTox-ONE) fluorescence, 5 h; series mostly up to 46.1 µM; cytotoxicity (LDH release): at the top concentration
From the text: Natural products and their derivatives continue to be wellsprings of nascent therapeutic potential. However, many laboratories have limited resources for biological evaluation, leaving their previously isolated or synthesized compounds largely or completely untested. To address this issue, the Canvass library of natural products was assembled (https://tripod.nih.gov/canvass), in collaboration with academic and industry researchers, for quantitative high-throughput screening (qHTS) across a diverse set of cell-based and biochemical assays. The pure (>85% purity by liquid chromatography/mass spectrometry [LC/MS]) Canvass library of 346 natural products were submitted by 45 academic laboratories and companies around the world. We collected pure natural products to circumvent deconvolution and structure elucidation due to time and resource limitations. The library was formatted into 1536-well plates and evaluated in 50 qHTS (in an 11-pnt concentration series) bioassays with broad scope of disease-relevant mechanisms. The resulting data set from 50 different assays was then systematically analyzed to identify overall trends and specific natural products with interesting biological activities. Reported herein are the results of each individual qHTS and their corresponding assay protocol. The membrane integrity assay is a fluorometric method for estimating the number of nonviable cells. The assay measures the release of lactate dehydrogenase (LDH) from cells with a damaged cellular membrane. The amount of fluorescence is proportional to the number of lysed cells. National Center for Advancing Translational Sciences (NCATS), Rockville, MD National Institute of Health (NIH), Bethesda, Maryland
Membrane Integrity-screen protocol: 1. In black solid-bottom 1536 well plates, 5 uL of HepG2 cell suspension was dispensed using the Multidrop Combi (Thermo Fisher Scientific) at a final concentration of 2000 cells / well (columns 2-48). 2. The assay plates were incubated overnight at 37C, 5% CO2 to allow the cells to acclimate and attach. 3. 23 nL of compounds (in DMSO), vehicle control (DMSO) or control compound were pin transferred into the assay plates using the Kalypsis pin tool (Wako USA) equipped with a 1536 well pin heads, resulting in final concentration of 0.59 nM - 46 uM. 4. The assay plates were further incubated for 5 hr at 37C, 5% CO2. 5. 5 uL of CytoTox-ONE Membrane Integrity Assay reagent was added to the plates using the BioRAPTR dispenser followed by a 10 min room temperature incubation. 6. The fluorescence signal was measured using the EnVision plate reader (PerkinElmer) using a 560 nm excitation and 590 nm emission filters.

SMILES | cytotoxicity (LDH release)
C[C@]12CC(O)C3[C@@H](CCC4C[C@@H](O)CC[C@@]43CO)[C@@]1(O)CCC2C1=CC(=O)OC1 (stereo not given in full) | -1.42 (inactive)
CNCCc1ccc(O)cc1 | 0.585 (inactive)
CCC[C@H]1CC[C@H]2[C@H](C)CCC[C@H]2N1 | -0.876 (inactive)
CCCCC[C@@H]1OC(=O)[C@@H](C)N(C)C(=O)[C@H](CCCCC)OC(=O)C(C)N(C)C(=O)[C@H](CCCCC)OC(=O)[C@@H](C)N(C)C(=O)[C@H](CCCCC)OC(=O)C(C)N(C)C1=O (stereo not given in full) | 8.23 (inactive)
CN1C(=O)[C@]23CC4C(C)(C)[C@@]5(C[C@@]41CN2CC[C@@]3(C)O)C(=O)Nc1c5ccc2c1OC=CC(C)(C)O2 (stereo not given in full) | -2.42 (inactive)
COC(=O)C1=C2Nc3ccccc3[C@@]23CCN2CC(C(C)=O)C1C[C@H]23 (stereo not given in full) | 1.3 (inactive)
CC(=O)N[C@H]1CCN2CCC[C@H]12 | -0.609 [at 103 µM] (inactive)
CCN1C[C@]2(C)CC[C@H](O)[C@]34C1C(C[C@H]23)[C@@]12CC[C@H](CC14)[C@](O)(COC(=O)c1ccc(OC)c(OC)c1)[C@H]2O (stereo not given in full) | 2.28 (inactive)
COc1ccc2c3c([nH]c2c1)C(C)=NCC3 | -1.61 (inactive)
CNCCc1ccccc1 | -0.952 (inactive)
CN(C)Cc1c[nH]c2ccccc12 | -0.473 (inactive)
CC1=CC2CC[C@@H]3[C@@H](C)C[C@H](C)[C@@H](C1)N23 (stereo not given in full) | 1.46 (inactive)
CCC(=O)CCCCC[C@@H]1NC(=O)[C@H]2CCCCN2C(=O)[C@H]([C@@H](C)CC)NC(=O)[C@H](Cc2cn(OC)c3ccccc23)NC1=O | 1.23 (inactive)
COc1ccc2c(c1)[nH]c1c(C)nccc12 | -1.2 [at 91.4 µM] (inactive)
CC[C@@H]1CN2CC[C@@]3(O)C(=Nc4cccc(OC)c43)[C@@H]2C[C@@H]1/C(=C\OC)C(=O)OC | 0.828 (inactive)
CCCC[C@@H]1CC[C@H]2CCCC(CCC)N12 (stereo not given in full) | 0.304 (inactive)
CO[C@@H](/C=C/CC/C=C/C(=O)O)[C@@H](O)[C@H](C)[C@@H](O)/C(C)=C/[C@H](C)C(=O)CCCC1CC(=O)NC(=O)C1 | 1.66 (inactive)
CC1=CC(=O)C2=C(C)C[C@H](O)[C@@H]3[C@H](OC(=O)[C@@H]3C)[C@@H]12 | 0.156 (inactive)
CO[C@H](c1ccccc1)[C@H]1NC(=O)C(C)NC(=O)C(C[C@@H](C)CO)N(C)C(=O)[C@@H](C(O)c2cn(C(C)(C)C3CO3)c3ccccc23)NC(=O)C(C(C)C=C(C)C)NC(=O)C(CC(C)C)N(C)C(=O)C(C(C)C)NC1=O (stereo not given in full) | -1.04 [at 27.5 µM] (inactive)
C/C=C1/CN2CC[C@]34C(=Nc5ccccc53)[C@@H]2C[C@@H]1[C@H]4C(=O)OC | 1.25 [at 91.4 µM] (inactive)
CC=C1CN(C=O)[C@H]2C[C@@H]1[C@@H](C(=O)OC)[C@@]13CCOC21Nc1ccccc13 (stereo not given in full) | 4.49 (inactive)
CC[N@@+]1([O-])C[C@]2(C)CC[C@@H](O)[C@@]34C5C[C@H]6CC[C@@]5(C(C[C@H]23)C41)[C@H](O)[C@@]6(O)CO (stereo not given in full) | -0.654 (inactive)
C=C1[C@@H](C)[C@H]2[C@H](Cc3ccccc3)NC(=O)[C@]23OC(=O)/C=C/[C@H](O)CCC[C@@H](C)C/C=C/[C@H]3[C@@H]1O | 0.79 (inactive)
NCCc1ccccc1 | 1.1 (inactive)
O=C(c1ccccc1O)c1[nH]c(Cl)c(Cl)c1-n1c(C(=O)c2ccccc2O)cc(Cl)c1Cl | 0.385 (inactive)
COc1ccc(C23Oc4cc(OC)cc(OC)c4[C@](O)([C@H](c4ccccc4)C2C(=O)NCCCCNC(=O)c2ccccc2)[C@@H]3O)cc1 (stereo not given in full) | 0.695 (inactive)
CO[C@@H](/C=C/CC/C=C/C(=O)O)[C@@H](O)[C@H](C)/C=C(\C)[C@@H](O)[C@H](C)C(=O)CCCC1CC(=O)NC(=O)C1 | -0.29 (inactive)
c1ccc2c3c([nH]c2c1)CNCC3 | -0.939 (inactive)
CCN1C[C@]2(C)CC[C@@H](O)[C@]34C1[C@H](C[C@H]23)C12CCC(CC14)[C@](O)(CO)[C@H]2O (stereo not given in full) | 2.4 (inactive)
CNCCc1c[nH]c2ccccc12 | 1.02 (inactive)

Source: PubChem BioAssay (NCATS)
